Among all 340,000 compounds or so, about 2,100 (0.62%) were called active.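 The calls were made as follows: active = first-screen hits whose inhibition reached a set limit at any dose in the follow-up dose series; inconclusive = inhibition above the set first-screen limit but never retested; inactive = the rest.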 These entries were drawn from the full list. Measured potencies and affinities stand elsewhere.
Biological target: Rac GTPase-activating protein 1 (Homo sapiens) (UniProt Q9H0H5)
Test: blockers of MgcRacGAP-driven Rac1 GTP hydrolysis – biochemical, ADP Hunter fluorescence, primary and confirmatory, confirmation (AID 624330);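 also: fluorescence reports GDP produced by GAP-driven GTP hydrolysis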
Details: MgcRacGAP-stimulated Rac1 GTP hydrolysis, at 30 µM, hits give high values, GST-tagged Rac1 F28L mutant substrate

Sequence of Rac GTPase-activating protein 1 (Homo sapiens) (Q9H0H5 whole entry, looked up): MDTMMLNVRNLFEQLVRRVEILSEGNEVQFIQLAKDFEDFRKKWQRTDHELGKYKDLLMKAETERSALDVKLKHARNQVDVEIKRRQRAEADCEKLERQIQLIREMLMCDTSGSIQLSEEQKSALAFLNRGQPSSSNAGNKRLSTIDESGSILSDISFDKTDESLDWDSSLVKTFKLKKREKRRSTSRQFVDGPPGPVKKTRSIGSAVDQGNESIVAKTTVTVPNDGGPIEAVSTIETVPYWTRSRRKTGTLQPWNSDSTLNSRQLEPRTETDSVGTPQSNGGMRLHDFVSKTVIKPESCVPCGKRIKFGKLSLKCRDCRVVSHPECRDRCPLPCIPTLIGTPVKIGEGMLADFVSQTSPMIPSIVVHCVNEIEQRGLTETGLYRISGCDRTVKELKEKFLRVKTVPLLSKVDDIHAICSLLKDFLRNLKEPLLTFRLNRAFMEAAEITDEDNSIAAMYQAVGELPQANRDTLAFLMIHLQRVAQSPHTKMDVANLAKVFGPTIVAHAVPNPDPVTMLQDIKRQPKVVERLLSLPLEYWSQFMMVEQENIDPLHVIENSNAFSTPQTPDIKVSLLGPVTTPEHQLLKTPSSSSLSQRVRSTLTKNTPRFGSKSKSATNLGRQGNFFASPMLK

inhibition, inactive:
COc1ccc(CN2C(=O)C(CC(=O)NCCCN(C)C)CC(C(=O)N(C)C)=C2C)cc1 (configuration not stated) 12.7%
CN(CCc1ccccn1)c1ncnc2[nH]ncc12 6.58%
Cc1sc2ncnc(N(C)Cc3cccs3)c2c1C 10.9%
COc1ccc(CNC(=O)CCCn2nc([N+](=O)[O-])cc2C)cc1 9%
O=C1c2ccccc2C(=O)N1c1nc(-c2cccs2)cs1 13.9%
O=C1CCCCCCCN1Cc1ccccc1 1.03%
O=C1CCCCCN1Cc1ccccc1 3.56%
COc1ccc(NC(=O)Nc2ccon2)cc1OC 7.89%
COc1ccc(CN2CCN(Cc3ccco3)CC2)cc1 29.8%
COc1cc(OC)c(OC)cc1CN1CCN(Cc2ccco2)CC1 20.1%
FC(F)(F)c1ccc(CN2CCN(Cc3ccco3)CC2)cc1 15.3%
Cc1ccc(S(=O)(=O)N2CCN(Cc3ccco3)CC2)c(C)c1 3.78%
CCc1ccc(S(=O)(=O)N2CCN(Cc3ccco3)CC2)cc1 6.82%
COc1ccc(CN2CCN(C(=O)c3ccco3)CC2)cc1OC 11.2%
Cc1cccc(CN2CCSCC2)c1 23.8%
CCCc1ccc(S(=O)(=O)N2CCN(Cc3ccco3)CC2)cc1 8.89%
CCc1sc(C(=O)NCCCN2CCCC2=O)cc1Br -10%
Cc1ccc(C)c(S(=O)(=O)N2CCN(C(=O)CSc3ccccc3)CC2)c1 8.52%
CC(Sc1nnc(-c2ccncc2)n1C)C(=O)NCC1CCCO1 (configuration not stated) 1.73%
CN(C)CCOC(=O)CC12CC3CC(C1)CC(CC(=O)OCCN(C)C)(C3)C2 5.06%
COc1cccc(CNC(=O)c2ccc(S(=O)(=O)N3CCCCC3)cc2)c1 9.59%
Cc1ccc(S(=O)(=O)Nc2cc(=O)[nH]c(SCC(=O)Nc3ccccc3C(F)(F)F)n2)cc1 5.86%
CCOC(=O)CC(NC(=O)CCc1c(C)nc2nc(C)nn2c1C)c1ccc(OC(C)C)cc1 (configuration not stated) 8.74%
CCCOc1ccc(N)cc1N 18.7%
CCOc1ccc(C(=O)O)cc1OC 5.02%
CCOc1ccc(C(N)=O)cc1OC -0.9%
CCN(CC)Cc1cc(C(C)=O)ccc1OCC(C)C -0.12%
COc1ccc2[nH]c3c(c2c1)CCN1C(=O)C(CC(=O)NCCC2=CCCCC2)C[C@H](C(=O)N2CCCCC2)[C@@]31CCc1ccccc1 (some centres not stated) 3.14%
CCc1nc(N)c(C#N)c(-c2ccc(F)cc2)c1C 16%
O=C(Nc1ccc(C(F)(F)F)cc1)C1CC(=O)N(c2ccc3c(c2)OCCO3)C1 (configuration not stated) 11.2%
O=C(COC(=O)c1ccccc1O)Nc1ccc(OC(F)F)cc1 6.22%
[O-]/C(=C(\C(=S)Nc1cccc2ccccc12)[n+]1ccccc1)c1ccc(OC(F)F)cc1 8.46%
Cc1ccc(S(=O)(=O)C2CCCCC2=O)cc1 (configuration not stated) 12.8%
Nc1ccc(CCC(=O)N2CCCC2)cc1 3.67%
Cc1c(Cl)c([N+](=O)[O-])nn1Cc1ccc(C(=O)N/N=C\c2ccccn2)o1 3.44%
Cc1ccc(S(=O)(=O)N/N=C/c2ccc(O)c(O)c2)cc1[N+](=O)[O-] 30.2%
O=C(CNC(=O)c1cccc(F)c1)N/N=C/c1cccc([N+](=O)[O-])c1 4.45%
CCN(CC)c1ccc(/C=N/NS(=O)(=O)c2cccc([N+](=O)[O-])c2)cc1 23.2%
COc1cc(/C=N/NC(=O)c2cccc([N+](=O)[O-])c2)cc(OC)c1O 6.29%
COc1cc(/C=N/NS(=O)(=O)c2ccc(C)c([N+](=O)[O-])c2)cc([N+](=O)[O-])c1O 22.1%
Cc1c(Cl)c([N+](=O)[O-])nn1Cc1ccc(C(=O)N/N=C\c2cccc(Br)c2)o1 6.83%
O=[N+]([O-])c1cccc(/C=N/NS(=O)(=O)c2ccccc2)c1 3.56%
O=C(C1CCN(S(=O)(=O)N2CCCCC2)CC1)N1CCCCC1 6.28%
CC1=C(C(=O)N2CCCC(CCC(=O)NCc3ccc(F)c(F)c3)C2)OCCO1 (configuration not stated) 6.22%
COc1ccc(/C=N/NC(=O)c2cccc([N+](=O)[O-])c2)cc1OC 7.73%
COc1ccc(/C=N/NC(=O)c2cccc([N+](=O)[O-])c2)cc1O 8.06%
Cc1cccc(NC(=O)CSc2nnc(CNC(=O)c3cccs3)o2)c1C 8.9%
CC(C)NC(=O)CSCc1c(F)cccc1Cl 9.25%
Oc1ccc(-c2nc3ncccn3c2Nc2ccc3c(c2)OCCO3)cc1 11.9%
Oc1ccc(-c2nc3ccccn3c2NCc2ccc3c(c2)OCO3)cc1 24.6%
Cc1ccc(-c2nc3ccccn3c2NCc2ccc3c(c2)OCO3)cc1 11.7%
Cc1cccc(Nc2c(-c3ccc(N4CCOCC4)cc3)nc3ncccn23)c1 7.86%
Cc1ccc(-c2nc3cnccn3c2Nc2ccc3c(c2)OCO3)cc1 24.2%
Cc1ccn2c(NCc3ccc4c(c3)OCO4)c(-c3ccc(O)cc3)nc2c1 15.5%
S=C1NC[C@H](CC2CCCCC2)N1CC1CCCCC1 5.21%
COc1c(C)cc(C(=O)C2CCCN(Cc3cccc4nccnc34)C2)cc1C (configuration not stated) 5.94%
CCCNC(=O)Nc1nnc(C2CC2)s1 2.83%
Cc1ccc(C(=O)NCCc2ccccc2)cc1S(=O)(=O)N1CCOCC1 1.5%
CCN(CC)CCCNC(=O)c1cc2c(-c3ccc(Cl)cc3)nn(C)c2s1 15.3%
CCCN(CCC)CCNC(=O)c1cc2c(-c3ccc(Cl)cc3)nn(C)c2s1 31.8%
CCOc1ccc(-c2nnc(SCC(=O)O)n2Cc2ccccc2)cc1 8.65%
COc1ccc(C)cc1NC(=O)C(NCC1CCCO1)c1ccccc1 (configuration not stated) 6.45%
COc1ccc(C)cc1NC(=O)CNC(c1ccccc1)c1ccccc1 1.89%
CCOc1ccc(-c2csc(NC(=O)c3cccc(N4C(=O)CCC4=O)c3)n2)cc1 1.94%
COc1ccc(Cl)cc1NC(=O)NN1CCN(C)CC1 9.05%
COc1cccc(-c2c(C(=O)N/N=C(\C)c3ccco3)nnn2-c2nonc2N)c1 3.24%
Cc1ccc(/C=N/n2c(C)nnc2C)s1 5.21%
Cc1nnc(C)n1/N=C/c1cccc([N+](=O)[O-])c1 0.71%
Cc1nnc(C)n1/N=C/c1cccs1 17.6%
c1cncc(-c2nnc3n2N=C(c2cccs2)CS3)c1 7.37%
S=c1[nH]nc(-c2cccnc2)n1/N=C/c1ccc(Br)s1 8.12%
Cc1ccc(-c2n[nH]c(=S)n2/N=C/c2cccs2)cc1 25.8%
O=[N+]([O-])c1ccc(/C=N/n2c(-c3cccnc3)n[nH]c2=S)cc1 14.5%
C(=N\N=C\c1cccs1)/c1cccs1 3.75%
O=C(CCNC(=O)c1ccco1)NCc1ccc(C(=O)O)cc1 10.3%
O=C(NCc1cccnc1)c1ccc([N+](=O)[O-])cc1 6.96%
CC1(C)CC(=O)C2=C(C1)NC(SCC(N)=O)=C(C#N)C21CCCCC1 7.26%
CC(C)Oc1ccc(OCCn2c(S(=O)(=O)O)nc3c(N)ncnc32)cc1 2.7%
Cc1ccccc1OCCn1c(S(=O)(=O)O)nc2c(N)ncnc21 9.98%
CCOc1ccc(OCCn2c(S(=O)(=O)O)nc3c(N)ncnc32)cc1 12.6%
Cc1ccccc1OCCn1cnc2c(N)ncnc21 -13%
CN1CCN(C(=O)CSc2cc(=O)n(C)c3ccccc23)CC1 6.45%
CCOC(=O)N1CCC(NC(=O)C(CC(C)C)NC(=O)C2CCCCC2)CC1 (configuration not stated) 9.57%
Cc1ccc(S(=O)(=O)N2CCC(C(=O)NCCc3ccccn3)CC2)cc1 -0.14%
COc1cc(/C=C2\SC(N)=NC2=O)cc(Br)c1O 29.2%
COc1ccc(Br)cc1C(=O)NC(=S)Nc1ccc(Cl)c(C(=O)O)c1 5.62%
COc1cc(/C=C2\SC(c3ccccc3)=NC2=O)cc(Cl)c1O 27.3%
COc1ccc(Br)cc1/C=C/C(=O)NC(=S)Nc1ccc(Cl)c(C(=O)O)c1 6.62%
COc1cc(/C=C2/SC(=S)N(Cc3ccccc3)C2=O)cc(Cl)c1O 10%
COc1ccc(/C=C2\SC(N)=NC2=O)cc1Cl 1.73%
CC1CCCCN1C(=O)c1ccc(CS(=O)(=O)Cc2ccccc2)cc1 (configuration not stated) 8.5%
CCN1CCN(C(=O)c2[nH]c3ccc(OC)cc3c2C)CC1 6.11%
Cc1ccc(S(=O)(=O)NCCc2c[nH]c3ccccc23)cc1 4.49%
COc1ccc(CCNC(=O)CCn2c(=O)c3cccn3c3ccc(F)cc32)c(OC)c1OC 12.9%
O=C1NCC(COc2cccc3ccccc23)O1 (configuration not stated) -1.12%
Cn1c(O)c(N=NC(=O)CNC(=O)c2cccnc2)c2ccccc21 4.23%
CCN1C[C@@H]2[C@@H]3C(=O)N(Cc4ccccc4)C(=O)[C@@H]3[C@](C)(C1=O)N2C(=O)c1ccc(Br)cc1 7.24%
